Rows were chosen to be rich in hits. Some 19% of all compounds tested hit in one or more screens of this group.
HT1080 IDH1KD tx = kills HT-1080 cells with IDH1 knockdown; HT-1080 IDH1 knockdown viability, ATP luminescence, 48 h; hit rate 2% among 360,000; Potency, µM (titrated, usually from 46.1 µM), usual class: cytotoxic
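Knockdown cells (IDH1KD HT-1080) received compounds 2 h after plating at 750 cells/well and were kept 48 h at 37 °C in 5% FBS RPMI. A CellTiter-Glo luminescence read gave % activity for curve fitting.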
IL-1B inflam inh = blocks inflammasome-driven IL-1 beta release; hit rate 4.7% among 360,000; activity change, % at 57.5 µM; THP-1 LPS/ATP IL-1B secretion, AlphaLISA, 16 h; hits give low values; AID 743279; in the data active = activity change below about -50%; inconclusive = mostly about -30% to -49%
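THP-1 cells pretreated 1 hr with compounds (up to 57.5 uM final), then stimulated with LPS (250 ng/mL final) plus ATP (1.25 mM final); secreted IL-1B measured by AlphaLISA after 16 hr, decreased signal indicating inhibition.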
TDP1 cell noCPT = qHTS for Inhibitors of human tyrosyl-DNA phosphodiesterase 1 (TDP1): qHTS in cells in absence of CPT. DT40 Tdp1-/- hTDP1 cells, no CPT, ATP luminescence, 48 h. Potency, µM (titrated, usually from 46.2 µM), hits mostly inhibitors. hit rate 15% among 420,000. AID 686978, 2013; note: nearly all actives have a fitted effect of over 55% in size
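Growth of hTDP1-complemented DT40 Tdp1-knockout cells is measured by ATP luminescence after at least 48 hr compound exposure at 37 °C, with DMSO substituting for the 20 nM CPT used in the parallel screen.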
HT1080-NT tox = kills 2HG-producing HT-1080-NT fibrosarcoma cells | HT-1080-NT fibrosarcoma viability, CellTiter-Glo ATP luminescence, 48 h | Potency, µM (highest dose often 46.1 µM), actives largely listed as cytotoxic | hit rate 1.6% among 360,000 | AID 686970;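 note: NT is the 2HG producing partner of a matched IDH1 knockdown line; nearly all actives have a fitted effect of over 55% in size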
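Toxicity toward the 2HG-producing NT line was scored as %Activity, normalised to DMSO and no-cell wells, from CellTiter-Glo luminescence after 48 hours' treatment.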
DT40 TDP1 CPT = DT40-hTDP1 cell growth loss with CPT. chicken DT40 Tdp1-/-;hTDP1 cells + 20 nM CPT, ATP luminescence, 48 h. AID 686979. Potency, µM (highest dose often 46.2 µM), usual class: inhibitors. hit rate 12% among 420,000; note: nearly all actives have a fitted effect of over 55% in size
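Chicken DT40 Tdp1-/- cells complemented with human TDP1, 400 cells/well, exposed to compounds plus 20 nM camptothecin for at least 48 h at 37 C; viability read as ATP content by CellTiter-Glo luminescence.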
uPA generation = blocks generation of uPA at the cell surface; hit rate 0.31% among 330,000; cell surface uPA generation assay, qHTS; Potency, µM (highest dose often 38.3 µM), usual class: inhibitors; active = well fitted inhibition curve with a large enough effect; inconclusive = small, poorly fitted or top-dose-only effect; inactive = no such curve, though single readings can be large or run the other way; tested in mouse RAW 264.7 cells; note: nearly all actives have a fitted effect of over 55% in size
A number is an active result; n = inactive; u = inconclusive; x = not tested or not shown; [ ] = dose if it differs, or a comment. Unless noted, calls come from the whole dose curve; as a rule, active = well fitted curve in the direction sought with a large enough effect; inconclusive = small, poorly fitted or top-dose-only effect, or another doubt; inactive = no such curve, though single readings can be large; an effect the other way counts as inactive or inconclusive.

SMILES	HT1080 IDH1KD tx	IL-1B inflam inh	TDP1 cell noCPT	HT1080-NT tox	DT40 TDP1 CPT	uPA generation
O=C(COC(=O)c1cccc(Cl)c1)Nc1cccc(S(=O)(=O)NC2=NCCC2)c1	n	n	n	n	n	n
COc1ccc(NC2=NCC(Cc3ccc(Br)cc3)S2)cc1 (configuration not stated)	21µM	-91	26µM	u	u	n
CCCSCCCNC(=O)c1ccc(C)c(NC(=O)C2=C(C)OCCS2)c1	n	n	u	n	u	n
CSc1nnc(Cn2c(=O)sc3ccccc32)n1-c1ccccc1C	n	n	18µM	n	u	n
Cc1sc2ncnc(N3CCN(Cc4ccccc4)CC3)c2c1-c1ccccc1	n	-56.0	u	n	u	n
CCc1cccc(NC(=O)c2nc(-c3ccncc3)no2)c1	x	x	n	x	u	x
COc1ccc(N2CCN(C(CNC(=O)c3cccc(Cl)c3)c3cccnc3)CC2)cc1 (configuration not stated)	n	n	u	n	u	n
COc1cc(/C=C/c2ccc3ccccc3n2)cc(OC)c1OC	x	x	0.071µM	x	0.16µM	x
CCOC(=O)C1(C)CCCCN1C(=O)c1cccc(Cl)c1 (configuration not stated)	n	n	14.6µM	n	20.6µM	x
Cc1ccc(C)c(NC(=O)CC2NCCNC2=O)c1 (configuration not stated)	x	x	n	x	n	x
Cc1ccc(N2CC(c3nnc(NC(=O)c4ccco4)s3)CC2=O)cc1Cl (configuration not stated)	x	x	u	x	n	x
Fc1cccc(F)c1/C=C/c1ccc2ccccc2n1	n	n	u	n	u	n
Clc1ccc2c(N/N=C/c3cccc(Br)c3)ccnc2c1	u	-99.2	16.4µM	u	16.4µM	n
COCCNC(=O)C1(C)CCCN(Cc2cn(C)c3ccccc23)C1 (configuration not stated)	n	n	n	n	n	x
Cc1ccc(-c2ccc(/C=C3\SC(N4CCOCC4)=NC3=O)o2)cc1	8.2µM	-95	9.2µM	9.2µM	10µM	n
Cc1nc2c(OCc3ccc(C(F)(F)F)cc3)cccn2c1N(C)Cc1cccs1	26µM	-84	u	u	u	x
O=C(Nc1nc2ccccc2s1)c1cc(-c2ccco2)nc2ccccc12	u	n	18.4µM	u	18.4µM	n
CCN(c1ccccc1)S(=O)(=O)c1ccc(C(=O)NCc2ccco2)cc1	n	n	u	n	u	n
c1ccc(CNc2nc(NCCc3ccncc3)c3sccc3n2)cc1	u	-98	10µM	u	18µM	x
Cc1cc(C)cc(-n2c(O)c(C=NC3CCS(=O)(=O)C3)c3ccccc3c2=O)c1 (configuration not stated)	u	n	u	n	16.4µM	x
Cc1ccc2sc(N(CCCN(C)C)C(=O)c3ccc(S(=O)(=O)N4CCOCC4)cc3)nc2c1C	n	u	u	n	u	n
C/C(=N\NC(=O)C1(C)CC1(Br)Br)c1cccc(NC(=O)C2CCC2)c1 (configuration not stated)	n	n	25.9µM	n	18.4µM	n
CN(C)c1ccc(CNC(=O)CCCn2ccc3cc(S(=O)(=O)N4CCCC4)ccc32)cc1	x	x	18µM	x	u	x
O=C(CSCCO)Nc1cccc(C(F)(F)F)c1	n	n	n	n	n	n
CCc1ccc2[nH]c(=O)c(CN(CCN3CCCC3)C(=O)NC3CCCCC3)cc2c1	u	-56	23µM	u	16µM	n
SMILES	HT1080 IDH1KD tx	IL-1B inflam inh	TDP1 cell noCPT	HT1080-NT tox	DT40 TDP1 CPT	uPA generation
OCCN1CCN(c2ncnc3c2ncn3[C@H]2CN(Cc3ccc(F)cc3)C[C@@H](CO)O2)CC1	n	n	u	n	u	x
CN(C)CC(O)COC(c1ccccc1)c1ccccc1 (configuration not stated)	n	n	n	n	n	n
Cc1ccc(C(=O)Nc2ccc3c(c2)N(C)C(=O)c2ccccc2S3)cc1	x	x	2.31µM	x	5.17µM	x
Cc1nccn1CCCNC(=O)CC1C(=O)NCCN1Cc1ccc(F)cc1Cl (configuration not stated)	n	n	n	n	n	n
COc1cc(N=c2ssnc2Cl)cc(OC)c1OC	n	n	2.6µM	n	3.3µM	n
Cc1cc(/C=C/c2c(C)cnc3ccccc23)ccc1N(C)C	x	x	8.9µM	x	8.9µM	x
O=C(Nc1ccc(F)c(Cl)c1)C1Cc2c(-c3ccc(Cl)cc3)ccnc2O1 (configuration not stated)	u	n	u	u	16.4µM	x
COc1ccc(CCC(=O)Nc2cccc(S(=O)(=O)N3CCCCCC3)c2)cc1OC	n	n	14.6µM	n[9.24 µM]	u	n
O=C(N/N=C\c1ccc(O)c([N+](=O)[O-])c1)C1COc2ccccc2O1 (configuration not stated)	n	n	n	n	n	n
CCN1CCCC1CNC(=O)C(=O)NCCc1ccc(OC)c(OC)c1 (configuration not stated)	n	n	n	n	n	n
O=C(c1csnn1)N1CCC2(CCCN(c3ccncc3)C2)CC1	x	x	u	x	n	x
Cc1cc(Cl)cc(Br)c1OCCNCC(C)O (configuration not stated)	n	n	n	n	n	n
Cc1ccc(NC(=O)c2ccc(NC(=O)C3CCCC3)cc2)c(C)c1	n	x	u	n	u	x
CCCNC(=O)Cn1cnc2sc(C(=O)Nc3cc(OC)c(OC)c(OC)c3)c(C)c2c1=O	n	n	n	n	n	x
CCOC(=O)c1cc(-c2ccccc2)n(CCC(=O)NCCc2ccccc2)c1C	x	x	16.4µM	x	20.6µM	x
O=C(Nc1ccc(C(F)(F)F)cc1)C1CCN(c2cnccn2)CC1	n	n	u	u	u	n
CN(C)c1ccc(/C=N/N=C(N)N)cc1[N+](=O)[O-]	n	u	13µM	n	u	n
Cc1cccc(Sc2c(C=O)c3ccccc3n2C)c1	u	n	n	u	n	n
COc1ccccc1C(=O)N1CCC(c2noc(-c3ccc(S(=O)(=O)N4CCCC4)cc3)n2)CC1	x	x	16µM	x	23µM	x
CC(=O)Nc1ccc(-c2csc(-c3cccnc3)n2)cc1	n	-55	u	n	u	n
Nc1nnc(SCC(=O)NNC(=O)c2ccccc2F)s1	n	n	n	n	n	n
COc1ccc(-c2nc(CSc3nnc(C)n4c3cc3sccc34)c(C)o2)cc1	x	x	n	x	n	x
CCCS(=O)(=O)c1ncc(Cl)c(C(=O)N2CCN(c3ccc(OC)cc3)CC2)n1	x	x	3.7µM	x	2.1µM	x
CCCCc1c(-c2ccc(OC)c(OC)c2)ncn1CCc1ccccc1OC	11.6µM	-50.9	5.8µM	14.6µM	5.8µM	x
COc1ccc(NC(=O)Nc2cccc3c2O[C@H](CN(C)S(=O)(=O)c2ccc(F)cc2)[C@@H](C)CN([C@H](C)CO)C3=O)cc1	n	n	n	n	n	n
Brc1ccc2c(c1)C(c1ccc(N3CCOCC3)cc1)=NNC(c1cccs1)=N2	n	n	21µM	n	u	n
COc1ccccc1Cc1c(-c2ccc(OC)c(OC)c2)nc2cc(C)c(Br)c(C)n12	n	n	u	u	u	x
COc1cccc(/C=N/Nc2nc(Nc3ccccc3)nc(-n3nc(C)cc3C)n2)c1O	7.31µM	n	0.581µM	6.51µM	0.82µM	n
CCOc1ccc(CSC(=N)N)cc1	n	n	18µM	n	26µM	n

Screens: PubChem, National Center for Advancing Translational Sciences (NCATS)
